D1 potentiator – human D1 dopamine receptor positive modulation | P21728 | HEK293 TREx D1 cells, calcium flux, dopamine EC20 potentiation | potentiation, % at 10 µM | hit rate 0.036% among 360,000 | AID 504651; in the data active = potentiation above about 30%; note: 0% is about no effect
Target sequence (P21728 whole entry, looked up): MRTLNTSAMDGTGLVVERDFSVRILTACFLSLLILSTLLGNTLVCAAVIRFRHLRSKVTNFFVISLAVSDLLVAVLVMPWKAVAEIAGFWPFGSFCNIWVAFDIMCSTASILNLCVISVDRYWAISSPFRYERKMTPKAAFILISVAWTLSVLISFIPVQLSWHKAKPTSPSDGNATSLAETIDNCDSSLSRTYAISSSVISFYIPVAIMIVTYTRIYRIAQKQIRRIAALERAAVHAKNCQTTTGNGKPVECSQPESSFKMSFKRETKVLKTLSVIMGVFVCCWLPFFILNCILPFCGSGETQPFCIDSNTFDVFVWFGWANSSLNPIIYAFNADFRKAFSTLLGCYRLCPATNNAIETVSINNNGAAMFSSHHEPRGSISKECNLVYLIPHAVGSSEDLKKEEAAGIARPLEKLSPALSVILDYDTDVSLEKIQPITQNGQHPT
D1 ag – agonists of human D1 dopamine receptor; HEK293 T-REx D1 cells, calcium flux, agonist mode; activation, % at 2 µM; hit rate 1% among 360,000; AID 504660; note: 0% is about no effect
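Tetracycline-induced HEK293 TREx D1 cells, force-coupled to calcium signalling, were dye-loaded with a no-wash calcium kit. Compound was pin-added after a 10 s baseline. Fluorescence was read kinetically at 1 cycle/s for 180 s, with calcium rises flagged as agonism.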
D1 antag – human D1 dopamine receptor antagonism | hit rate 3.2% among 360,000 | activity change, negative = inhibition, % at 10 µM | AID 504652 | HEK293 TREx D1 cells, calcium flux, dopamine EC80; hits give low values | P21728; in the data active = activity change below about -30%; note: % is set by controls: 0 for no effect and ±100 for the full control effect
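HEK293 T-REx cells expressing inducible, force-coupled D1 receptor; no-wash Ca dye, 30–90 min RT. Cmpd → 180 s read at 1 Hz → EC80 DA → 180 s read.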
TRHR ag – activates the human TRH receptor; P34981; TRHR cells, calcium flux fluo-8, FDSS agonist mode; activation, % at 2 µM; hit rate 0.18% among 360,000; AID 493084; note: 0% is about no effect
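In this calcium-flux screen, cells bearing human TRHR are dye-loaded with fluo-8, baselined for 10 cycles, then exposed to library compounds; positive kinetic calcium responses during the agonist phase mark hits, with TRH as control.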
TRHR enhancer – TRH receptor (human) allosteric enhancement | TRHR cells, fluo-8 calcium fluorescence, EC20 TRH enhancement | P34981 | hit rate 0.66% among 360,000 | enhancement, % at 2 µM; in the data active = enhancement above about 30%; note: 0% is about no effect
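Enhancer read-out: after compound pinning and an initial kinetic agonist-mode read, an EC20 of TRH (10 nM final) was injected and fluo-8 calcium signal (Ex 480/Em 530) followed at 1 s/cycle for 100 cycles in TRHR-expressing cells.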
The depositor's hits bear a star; · = no result shown; ! = a repeat was not active. A selection: hits, their analogues and other compounds. The true share with any hit is near 4.7%. Cut-off read from the data, not from the text of the source, unless noted: active = activation above about 30%; inactive = the rest.

SMILES | D1 potentiator | D1 ag | D1 antag | TRHR ag | TRHR enhancer
O=C(COc1ccccc1)NCCc1csc(-c2ccc(Cl)cc2)n1 | -2.5 | 13.7 | -49.3* | -0.3 | 2.4
CCCCNC(=O)CN1C(=O)CSc2ccc(S(=O)(=O)N3CCC(C)CC3)cc21 | 3.8 | 1.2 | 27.2 | 0.0 | -2.9
COc1ccc(CCN(Cc2cccs2)S(=O)(=O)c2ccc(C(=O)O)cc2)cc1OC | 1.6 | 4.0 | -7.2 | -1.0 | 18.0
CC(C)(C)c1cc(NC(=O)CSc2nnc(N)s2)n(-c2ccccc2)n1 | 4.3 | 3.5 | -35.3* | 0.2 | 0.2
Cc1ccc(-n2c(C)cc(/C=C3\SC(=O)NC3=O)c2C)cc1 | -6.2 | 10.3 | -36.2* | -0.8 | -2.5
COCCN(C(=O)CSc1nnc(Nc2ccc(C)cc2)s1)c1c(N)n(CC(C)C)c(=O)[nH]c1=O | 36.2* | 2.3 | -5.9 | -0.1 | 14.2
COc1ccc(N2CCN(C(=O)C3CCCN(S(=O)(=O)c4ccc5c(c4)oc(=O)n5C)C3)CC2)cc1 (configuration not stated) | -3.6 | 3.2 | -45.3*! | 0.7 | -4.1
CC(C)(C)[C@H]1C=C(C(N)=O)O[C@@H](OCc2ccc(CO)cc2)C1 | 1.8 | -3.0 | -30.7* | 0.3 | -5.6
Cc1nc2ccc(NC(=O)c3ccc(Cl)c([N+](=O)[O-])c3)cc2s1 | 1.5 | -0.3 | -2.3 | 0.2 | -9.9
Cc1nn(C)cc1C(=O)Nc1ccc2c(c1)OCCO2 | · | 3.1 | -3.8 | -1.4 | 5.8
Cc1ccccc1CSCc1nc2ccccc2[nH]1 | -9.4 | 12.6 | -30.1* | -1.4 | -4.6
Cc1cc(C)cc(NC(=O)C2CCN(S(=O)(=O)c3ccc4c(c3)oc(=O)n4C)CC2)c1 | -1.1 | -0.9 | -33.8* | -1.2 | -2.9
O=C(O)CCCn1cc(NC(=O)COc2ccccc2F)cn1 | 1.1 | 8.5 | -39.0*! | -1.5 | 1.1
CCn1c(=O)cc(SCC(=O)NCCCN2CCN(c3ccccc3F)CC2)c2ccccc21 | -14.1 | 30.0* | -80.6* | -0.7 | 0.1
CCCN(C(=O)c1cc2c(=O)n(CC)c3ccccc3c2s1)c1ccccc1F | 1.0 | 1.4 | -3.1 | 0.0 | -0.6
COc1cc(NC(=O)CSc2nc3[nH]ncc3c(=O)n2-c2ccccc2C)cc(OC)c1OC | 0.8 | 9.3 | 6.4 | -0.1 | -2.3
O=C(Cn1c(-c2cccs2)cc2cc(Cl)ccc21)N1CCCCC1 | 4.3 | 0.1 | 5.7 | 0.3 | -3.6
COCCNC(=O)CN(C(=O)CCC(=O)Nc1ccccn1)c1ccc(C)cc1 | -3.5 | 1.3 | -6.2 | -0.3 | -3.2
COC(=O)Cc1ccc(NC(=O)c2ccc(Br)o2)cc1 | -5.3 | -0.7 | -11.0 | -3.1 | -3.5
COc1ccc(CCNC(=O)C(=O)NCC(c2ccco2)S(=O)(=O)c2ccc(C)cc2)cc1 (configuration not stated) | -0.7 | 5.3 | · | -0.4 | -3.0
CCOCCn1c(SCc2ccc(C)cc2)nc2c1c(=O)[nH]c(=O)n2C | -9.7 | -1.2 | -38.0* | -1.3 | 20.7
COC(=O)Cn1c(=O)n(CCc2ccccc2)c(=O)c2c3c(sc21)CCCC3 | -6.0 | 2.0 | -3.9 | 0.5 | 13.0
CN(Cc1ccccc1F)c1ccc(S(=O)(=O)N2CCCC2)cn1 | -8.4 | 12.6 | -31.6* | -1.4 | -0.7
O=C1NCCN(Cc2ccc(F)cc2)C1=O | -0.8 | -2.4 | -40.6* | 0.8 | 1.6
O=[N+]([O-])c1ccc(-c2ccc(/C=N/Nc3nc(N4CCCC4)nc(N4CCCC4)n3)o2)cc1 | -2.0 | 76.1* | 17.5 | 17.8 | -6.5
SMILES | D1 potentiator | D1 ag | D1 antag | TRHR ag | TRHR enhancer
O=C(NCc1ccc(F)cc1)C1CCCN(S(=O)(=O)c2ccc(Br)s2)C1 (configuration not stated) | 2.2 | -1.5 | -2.8 | -0.5 | -3.3
CCOC(=O)c1ccc(NC(C)=O)c([N+](=O)[O-])c1 | 11.1 | 4.5 | -0.7 | 0.2 | -3.2
Cc1ccccc1C(=O)N1CC(=O)Nc2ccc(Cl)cc2C1c1ccccc1 (configuration not stated) | 1.8 | 0.7 | 5.8 | 0.4 | 2.2
O=Cc1ccccc1-n1cccn1 | -1.1 | 1.7 | -33.1* | 0.7 | 0.5
c1cncc(-c2nnc(SCc3nc4ccccc4[nH]3)o2)c1 | -6.2 | 1.8 | -3.7 | 0.2 | 1.7
Nc1ccc(N2CCOCC2)c(S(=O)(=O)Nc2cc(Cl)ccc2Cl)c1 | 21.9 | 0.9 | 18.2 | -0.3 | 15.8
O=C(c1cc2c(s1)-c1ccccc1OC2)N1CCN(c2ccc(F)cc2)CC1 | -1.1 | 1.9 | 4.0 | 0.4 | 1.6
CCN(C(=O)Cn1c(=O)n(Cc2ccc3c(c2)OCO3)c(=O)c2ccc(C(=O)NC3CCCCC3)cc21)c1cccc(C)c1 | -2.0 | 7.1 | -53.9* | 1.3 | -2.5
C=CCn1c(SCC(=O)c2c(N)n(CCC)c(=O)n(C)c2=O)nnc1-c1ccncc1 | -8.4 | 2.1 | -31.8* | 0.2 | 1.9
CCOC(=O)c1c(C)[nH]c(C(=O)OCC(=O)Nc2ccccc2)c1C | -11.8 | 26.0 | -73.0* | 0.3 | 5.5
Cc1ccc(CNC(=O)c2ccc3c(c2)c(C)c(C)n3Cc2ccc(Cl)cc2)o1 | -7.1 | 1.5 | 10.5 | 0.0 | 0.3
Cn1c(=O)c(NCCO)c2c3c(cccc31)C(=O)c1ccccc1-2 | 14.7 | 441.8* | -41.9* | 268.9* | 8.1
CC1CC(C)CN(CCCNC(=O)c2cc3c(=O)[nH]c4ccccc4c3n2C)C1 (configuration not stated) | -2.8 | 0.5 | 6.7 | 0.3 | -2.5
Cc1nnc(N2CCCC(C(=O)NCCc3ccc(Cl)cc3)C2)c2nn(-c3ccccc3)c(C)c12 (configuration not stated) | 0.8 | 1.9 | 15.7 | -1.1 | -5.3
CCN(CC)CCN(Cc1cc2cc3c(cc2[nH]c1=O)OCCO3)C(=S)NC | -8.0 | -1.9 | -31.4* | 0.0 | -3.9
O=S(=O)(NCC(c1cccnc1)N1CCN(c2ccc(F)cc2)CC1)c1cccs1 (configuration not stated) | -3.0 | -2.2 | -31.1* | -0.1 | 0.4
Cc1sc2ncn(CC(=O)NCC3COc4ccccc4O3)c(=O)c2c1S(=O)(=O)N1CCOCC1 (configuration not stated) | -4.6 | 3.3 | -0.4 | 0.1 | 2.0
COc1ccc(CCNC(=O)c2ccc(Cn3c(=O)c4ccccc4n(CC(=O)C(C)(C)C)c3=O)cc2)cc1OC | -0.2 | 5.0 | 5.1 | 0.4 | -1.3
CC(C)C(=O)N1CCN(c2ccccc2NC(=O)c2ccco2)CC1 | 2.1 | 1.0 | -0.2 | 0.5 | 6.7
CCO/N=C(\C)c1c(O)cc(C(C)C)n(-c2ccccc2)c1=O | -4.2 | 0.9 | -36.0* | 0.1 | 3.2
